The values that follow come from the supplement of paper PMC12636033.

± gives the standard deviation of the averaged measurements. In all, about 33,000 sequences were measured (“E-score (rank enrichment, -0.5 to 0.5)”: median about -0.0028, highest 2% from about 0.23 on). Only a selection was taken, and the highest values are over-represented in it overall.

This assay relates to 2Sb-muMax20 (muMax20 with two 1,3-bis(methyl)benzene Cys staples, A13C/A17C and Q88C/A92C, C-terminal Lys). Kind of assay: PBM 8-mer E-score (E-score (rank enrichment, -0.5 to 0.5)); higher = stronger preferential binding. How it is done: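 Protein binding microarray (universal PBM chip covering all 10-mers in fixed probe flanks) with chemically synthesized human Max(13-93) bHLH-LZ analogs (not full-length Max) bearing noncanonical residues (hArg, Tha, Aib, Nle at 65) and aromatic Cys staples. Read-out per 8-mer (and its reverse complement): E-score (rank-based enrichment, -0.5 to 0.5) and Z-score of median probe intensity.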
On to GTAGGGGA, for which the “PBM 8-mer E-score” value amounted to 0.24 ± 0.067. As for AATGGCGG, the “PBM 8-mer E-score” value is -0.0858 ± 0.063. Then ATGGCCAG, with 0.113 ± 0.0052. Then GTATAAAC, with 0.186 ± 0.0026. Then AGGGGCTA, with 0.198 ± 0.055. With CAATAATC, the “PBM 8-mer E-score” value was 0.189 ± 0.047. Next, ACATGGGA: 0.0654 ± 0.083; CCCCGCCA: 0.309 ± 0.031; AAGCTAGG: -0.00121 ± 0.038. Then CAATGCAA, with 0.0811 ± 0.012; and GGGAATGA, with 0.322 ± 0.017; and CGAATCAG, with -0.163 ± 0.065. Then GACGGAAC, with -0.127 ± 0.049.

Regarding CGTGGCAG, the “PBM 8-mer E-score” value is -0.0638 ± 0.045. As to GACCTGGA, the “PBM 8-mer E-score” value was -0.164 ± 0.035. Then AAGTGGGG, with 0.264 ± 0.032; and CCAACGCC, with -0.0186 ± 0.026. In the case of ACTGGCGA, the “PBM 8-mer E-score” value was -0.0221 ± 0.033. As for TTCAGGAA, the “PBM 8-mer E-score” value was determined as -0.0598 ± 0.038. Turning to GGTGTCCA, the “PBM 8-mer E-score” value amounted to 0.00348 ± 0.039. As for GCTAGAAA, the “PBM 8-mer E-score” value is 0.197 ± 0.055. As to GGCCCCAC, the “PBM 8-mer E-score” value came out at 0.103 ± 0.019.

For the sequence ACCGCATA, the “PBM 8-mer E-score” value is 0.0507 ± 0.032. Next, ATACGTGA: 0.0108 ± 0.014; GTTCCCCA: 0.0903 ± 0.0034.

Consider GTATAAAA, for which the “PBM 8-mer E-score” value came to 0.247 ± 0.042. Next, ATAGCAAC: 0.031 ± 0.02. Regarding ACATGTTA, the “PBM 8-mer E-score” value was 0.2525 ± 0.0013. Next, AACAAGAT: 0.136 ± 0.05; CTCTTTGA: -0.0279 ± 0.036; CTGGACAC: -0.2589 ± 0.0024. Then AAGACACA, with 0.0534 ± 0.033; and ACCCCTCG, with 0.0393 ± 0.084; and TACAAATA, with 0.166 ± 0.013. Then AGTACCCC, with 0.129 ± 0.038; and ATGAGGGC, with 0.0989 ± 0.0016; and CTCGCGAA, with -0.117 ± 0.028. With CAAATTTC, the “PBM 8-mer E-score” value was 0.208 ± 0.085. Then GGGCGGAA, with 0.111 ± 0.07; and GGCCGCAC, with -0.0381 ± 0.06; and ATTCGTCC, with 0.232 ± 0.032. Next, CGTTGCTA: 0.237 ± 0.019.

On to CCAGTGGC, for which the “PBM 8-mer E-score” value was -0.0927 ± 0.044. On to ACGCCCCG, for which the “PBM 8-mer E-score” value is -0.046 ± 0.025. Next, CAGTATTA: 0.28 ± 0.02; AACCTATA: 0.0842 ± 0.034. Next, AGTATATG: 0.153 ± 0.051; AAGGAATC: -0.0571 ± 0.08. Next, ATATTAAT: 0.302 ± 0.02; GTATTTTA: 0.0366 ± 0.0083; AATCACGC: 0.125 ± 0.047.

As to ACCCACGC, the “PBM 8-mer E-score” value is 0.0613 ± 0.043. As to GCCCTCAA, the “PBM 8-mer E-score” value turned out to be 0.0476 ± 0.024.

As to CACATTAC, the “PBM 8-mer E-score” value is 0.235 ± 0.017. Next, CTTGTGTA: 0.116 ± 0.033. On to ACGTGTAT, for which the “PBM 8-mer E-score” value came to 0.35 ± 0.016.

Take CCGATGCC: the “PBM 8-mer E-score” value was -0.029 ± 0.062.

Consider ATTCCGTA, for which the “PBM 8-mer E-score” value amounted to -0.178 ± 0.0038. On to AATCACTC, for which the “PBM 8-mer E-score” value was -0.0758 ± 0.076. In the case of CCGCCCAA, the “PBM 8-mer E-score” value is -0.0271 ± 0.08.

Regarding TATTAATA, the “PBM 8-mer E-score” value stood at 0.296 ± 0.027. Then AAACCGTG, with -0.0746 ± 0.026.

Regarding CGCGCGCG, the “PBM 8-mer E-score” value came to -0.0393 ± 0.0083. Next, GTGGGGAA: 0.293 ± 0.012; ATTGTACC: 0.178 ± 0.035. Then ACCACCCA, with 0.073 ± 0.062; and ATAAACAT, with 0.246 ± 0.014.

Consider CACACATA, for which the “PBM 8-mer E-score” value worked out at 0.00584 ± 0.1. Then ACGTGGCC, with -0.0906 ± 0.018; and ATAACCTC, with 0.175 ± 0.016. Next, ACCTATAA: 0.00571 ± 0.046.

Turning to ACGTGGAT, the “PBM 8-mer E-score” value was determined as 0.207 ± 0.043. Consider GCCGGCCC, for which the “PBM 8-mer E-score” value is -0.162 ± 0.0086. Then CAAGCGCA, with 0.27 ± 0.03; and AGTCTCTG, with -0.178 ± 0.037. Then GGGATCCA, with -0.0748 ± 0.046; and ATATAAGA, with 0.249 ± 0.011; and ATCGGGTG, with -0.0686 ± 0.0025. Next, AGTATAAC: -0.0733 ± 0.029.

Turning to CCCGCCCC, the “PBM 8-mer E-score” value was 0.241 ± 0.1. Then CGAATGCA, with 0.248 ± 0.035; and ATAGGAGG, with -0.0435 ± 0.015. Then GACCGACC, with -0.162 ± 0.012. On to AAACGACC, for which the “PBM 8-mer E-score” value came out at 0.115 ± 0.032.

AATTACCA: the “PBM 8-mer E-score” value stood at 0.217 ± 0.039. Take AGGTATAA: the “PBM 8-mer E-score” value was 0.147 ± 0.0065. For ACTTAAGA, the “PBM 8-mer E-score” value was 0.00227 ± 0.079. Then ATTTTGTA, with 0.271 ± 0.013. Then TTAATGAA, with 0.115 ± 0.088; and TAACTGGA, with -0.0436 ± 0.0063. Next, CCCAAGTA: 0.209 ± 0.045.

Regarding ACGCGCCC, the “PBM 8-mer E-score” value is 0.00592 ± 0.048.

Consider AGGGTTCC, for which the “PBM 8-mer E-score” value amounted to -0.294 ± 0.015.

As to ATGCGAGC, the “PBM 8-mer E-score” value is 0.00876 ± 0.045. AGGGGTAG: the “PBM 8-mer E-score” value came out at 0.309 ± 0.059. Regarding GCACGTCC, the “PBM 8-mer E-score” value is -0.139 ± 0.095. As for GTTTCTGA, the “PBM 8-mer E-score” value was 0.0103 ± 0.029. Next, GACTATTA: -0.0384 ± 0.062; TCGAAAGA: 0.0439 ± 0.024; CTAATCCA: 0.0132 ± 0.01. For CAATACCC, the “PBM 8-mer E-score” value is 0.216 ± 0.021. Next, CGACACAA: -0.0479 ± 0.0084; AACCATAA: 0.13 ± 0.018; CATGTGGG: 0.193 ± 0.0078. As for AACCCTCC, the “PBM 8-mer E-score” value was -0.0982 ± 0.073. Next, ATCCCCAA: 0.301 ± 0.04.

Regarding CTCAAGTC, the “PBM 8-mer E-score” value amounted to 0.0478 ± 0.02.

Turning to GCGGGACA, the “PBM 8-mer E-score” value amounted to -0.0586 ± 0.068. Consider ATCTTGTA, for which the “PBM 8-mer E-score” value was -0.0155 ± 0.031.
